Of roughly 7,900 targets only a part is listed; those with a hit were picked by preference. About 0.6% of all pairs of compound and target were hits.
Compound: c1cn2cc(-c3ccc4cn[nH]c4c3)nc(Nc3ccc(N4CCOCC4)cc3)c2n1 [entospletinib]
Experiment: log2 fold change, soluble protein after heating vs DMSO (PISA); higher = thermal stabilisation; K562 cells, 10 uM, 30 min; active = over 0.2 and 3.5 SD of the protein, either way, in both replicates (recomputed)
How it was run: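 Values are thermal stability changes relative to control samples and are taken from duplicates. They are stated as log2 fold changes. Before quantification by TMTpro 16plex LC-MS/MS with equalised channel sums, K562 cells at 2×10^6 cells/mL were treated with 10 μM compound for 30 min, heated in aliquots for 3 min across 48°C-58°C, pooled, extracted in PBS with 0.5% NP-40 at 4°C, and centrifuged at 21,000xg for 90 min to give the soluble supernatant.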

UniProt Q9H6K1, sequence (Q9H6K1 whole entry, looked up): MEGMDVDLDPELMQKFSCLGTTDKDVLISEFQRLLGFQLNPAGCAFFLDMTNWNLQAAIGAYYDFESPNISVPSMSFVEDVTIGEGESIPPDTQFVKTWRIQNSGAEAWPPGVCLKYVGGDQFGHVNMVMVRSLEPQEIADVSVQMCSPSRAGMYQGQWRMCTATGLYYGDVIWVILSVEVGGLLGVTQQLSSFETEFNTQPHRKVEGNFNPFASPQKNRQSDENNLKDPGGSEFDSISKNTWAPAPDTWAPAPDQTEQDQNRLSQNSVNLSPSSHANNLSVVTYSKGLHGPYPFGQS
UniProt Q14681, sequence (Q14681 whole entry, looked up): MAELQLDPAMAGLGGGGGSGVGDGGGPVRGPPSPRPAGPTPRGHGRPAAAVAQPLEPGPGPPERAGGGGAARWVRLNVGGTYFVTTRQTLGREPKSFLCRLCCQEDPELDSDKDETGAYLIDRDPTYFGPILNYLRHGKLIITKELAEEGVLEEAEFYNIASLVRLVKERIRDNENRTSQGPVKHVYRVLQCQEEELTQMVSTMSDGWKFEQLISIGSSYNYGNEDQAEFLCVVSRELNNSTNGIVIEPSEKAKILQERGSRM
UniProt Q9UI26, sequence (Q9UI26 whole entry, looked up): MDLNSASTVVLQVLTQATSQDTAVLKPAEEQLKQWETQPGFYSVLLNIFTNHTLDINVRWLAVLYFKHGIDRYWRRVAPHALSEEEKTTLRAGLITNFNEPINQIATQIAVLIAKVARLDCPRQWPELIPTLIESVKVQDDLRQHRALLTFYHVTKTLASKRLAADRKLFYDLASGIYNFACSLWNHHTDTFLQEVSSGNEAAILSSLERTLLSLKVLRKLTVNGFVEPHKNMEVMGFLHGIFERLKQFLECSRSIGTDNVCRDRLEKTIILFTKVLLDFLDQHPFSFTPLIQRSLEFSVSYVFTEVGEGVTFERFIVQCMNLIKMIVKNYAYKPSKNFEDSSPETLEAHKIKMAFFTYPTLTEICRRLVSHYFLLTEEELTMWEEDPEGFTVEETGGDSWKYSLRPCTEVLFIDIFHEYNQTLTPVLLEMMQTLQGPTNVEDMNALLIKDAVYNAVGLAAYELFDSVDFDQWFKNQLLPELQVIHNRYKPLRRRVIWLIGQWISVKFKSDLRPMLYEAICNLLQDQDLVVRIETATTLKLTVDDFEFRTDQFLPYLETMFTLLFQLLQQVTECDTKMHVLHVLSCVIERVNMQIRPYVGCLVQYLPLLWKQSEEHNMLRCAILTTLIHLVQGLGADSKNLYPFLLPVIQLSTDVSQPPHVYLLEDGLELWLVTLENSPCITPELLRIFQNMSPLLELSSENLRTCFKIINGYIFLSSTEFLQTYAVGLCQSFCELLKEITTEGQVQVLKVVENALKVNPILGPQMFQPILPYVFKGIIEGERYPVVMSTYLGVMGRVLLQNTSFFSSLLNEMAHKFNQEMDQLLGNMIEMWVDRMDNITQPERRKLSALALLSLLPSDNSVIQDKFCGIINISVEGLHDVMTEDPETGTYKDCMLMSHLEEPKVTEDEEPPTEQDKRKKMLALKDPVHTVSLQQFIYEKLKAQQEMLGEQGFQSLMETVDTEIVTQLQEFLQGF
UniProt Q92551, sequence (Q92551 whole entry, looked up): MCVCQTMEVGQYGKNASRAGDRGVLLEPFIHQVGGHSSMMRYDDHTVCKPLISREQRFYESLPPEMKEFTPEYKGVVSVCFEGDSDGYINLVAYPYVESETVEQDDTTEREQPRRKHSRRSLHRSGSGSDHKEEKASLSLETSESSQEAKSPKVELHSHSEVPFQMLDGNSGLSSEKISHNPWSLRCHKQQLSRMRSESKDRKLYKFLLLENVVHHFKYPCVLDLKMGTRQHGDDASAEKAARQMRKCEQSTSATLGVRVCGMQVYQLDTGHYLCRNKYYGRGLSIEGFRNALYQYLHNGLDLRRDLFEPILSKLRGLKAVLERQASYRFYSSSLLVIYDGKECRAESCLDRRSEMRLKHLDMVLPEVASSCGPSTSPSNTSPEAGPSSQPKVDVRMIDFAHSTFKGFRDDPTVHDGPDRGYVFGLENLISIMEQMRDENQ
UniProt Q99661, sequence (Q99661 whole entry, looked up): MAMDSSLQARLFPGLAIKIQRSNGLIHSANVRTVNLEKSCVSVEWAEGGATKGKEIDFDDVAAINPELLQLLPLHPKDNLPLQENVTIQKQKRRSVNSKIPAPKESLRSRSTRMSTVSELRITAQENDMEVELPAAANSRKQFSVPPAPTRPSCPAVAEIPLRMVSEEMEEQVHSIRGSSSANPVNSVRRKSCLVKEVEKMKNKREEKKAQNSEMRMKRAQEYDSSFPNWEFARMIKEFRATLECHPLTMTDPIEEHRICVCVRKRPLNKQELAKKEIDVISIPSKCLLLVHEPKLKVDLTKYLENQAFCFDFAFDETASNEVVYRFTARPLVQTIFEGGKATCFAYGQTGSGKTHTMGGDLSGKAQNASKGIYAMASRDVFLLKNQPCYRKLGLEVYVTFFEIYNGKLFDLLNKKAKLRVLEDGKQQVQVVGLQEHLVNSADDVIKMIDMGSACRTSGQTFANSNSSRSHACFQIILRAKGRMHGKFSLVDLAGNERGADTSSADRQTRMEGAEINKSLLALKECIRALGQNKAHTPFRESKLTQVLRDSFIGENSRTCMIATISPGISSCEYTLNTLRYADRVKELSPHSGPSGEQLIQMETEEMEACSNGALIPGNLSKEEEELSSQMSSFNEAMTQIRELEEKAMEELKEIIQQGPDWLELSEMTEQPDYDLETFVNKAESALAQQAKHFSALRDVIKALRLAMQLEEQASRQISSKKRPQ
UniProt Q16891, sequence (Q16891 whole entry, looked up): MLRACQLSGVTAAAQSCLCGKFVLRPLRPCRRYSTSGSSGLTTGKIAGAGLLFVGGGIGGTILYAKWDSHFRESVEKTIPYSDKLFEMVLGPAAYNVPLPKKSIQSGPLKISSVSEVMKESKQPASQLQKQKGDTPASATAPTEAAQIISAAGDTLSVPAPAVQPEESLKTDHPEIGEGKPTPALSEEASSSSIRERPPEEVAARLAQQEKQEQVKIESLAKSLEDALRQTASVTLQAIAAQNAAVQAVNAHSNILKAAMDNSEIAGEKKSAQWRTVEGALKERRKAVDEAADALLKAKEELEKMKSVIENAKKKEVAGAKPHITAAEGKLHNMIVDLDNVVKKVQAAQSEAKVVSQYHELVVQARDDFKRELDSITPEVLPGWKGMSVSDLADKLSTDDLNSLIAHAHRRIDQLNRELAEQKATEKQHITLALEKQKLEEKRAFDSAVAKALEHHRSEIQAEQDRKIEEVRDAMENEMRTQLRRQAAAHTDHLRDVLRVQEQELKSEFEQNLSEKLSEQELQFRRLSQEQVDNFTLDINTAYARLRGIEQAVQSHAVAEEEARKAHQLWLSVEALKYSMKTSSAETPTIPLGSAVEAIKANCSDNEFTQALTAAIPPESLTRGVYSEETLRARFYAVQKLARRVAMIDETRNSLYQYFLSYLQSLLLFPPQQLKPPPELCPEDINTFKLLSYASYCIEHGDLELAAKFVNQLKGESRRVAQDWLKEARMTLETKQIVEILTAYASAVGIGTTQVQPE
UniProt Q16644, sequence (Q16644 whole entry, looked up): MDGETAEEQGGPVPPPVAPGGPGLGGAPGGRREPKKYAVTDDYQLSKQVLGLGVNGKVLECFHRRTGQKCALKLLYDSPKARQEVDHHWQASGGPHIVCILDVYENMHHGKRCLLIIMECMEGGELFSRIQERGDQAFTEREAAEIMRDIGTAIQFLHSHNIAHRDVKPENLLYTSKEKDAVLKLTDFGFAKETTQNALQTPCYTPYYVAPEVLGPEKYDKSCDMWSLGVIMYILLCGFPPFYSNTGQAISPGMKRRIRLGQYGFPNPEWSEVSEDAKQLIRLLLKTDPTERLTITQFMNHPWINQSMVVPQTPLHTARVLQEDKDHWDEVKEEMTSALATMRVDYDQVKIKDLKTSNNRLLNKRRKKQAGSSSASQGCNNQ
UniProt Q9UGP4, sequence (Q9UGP4 whole entry, looked up): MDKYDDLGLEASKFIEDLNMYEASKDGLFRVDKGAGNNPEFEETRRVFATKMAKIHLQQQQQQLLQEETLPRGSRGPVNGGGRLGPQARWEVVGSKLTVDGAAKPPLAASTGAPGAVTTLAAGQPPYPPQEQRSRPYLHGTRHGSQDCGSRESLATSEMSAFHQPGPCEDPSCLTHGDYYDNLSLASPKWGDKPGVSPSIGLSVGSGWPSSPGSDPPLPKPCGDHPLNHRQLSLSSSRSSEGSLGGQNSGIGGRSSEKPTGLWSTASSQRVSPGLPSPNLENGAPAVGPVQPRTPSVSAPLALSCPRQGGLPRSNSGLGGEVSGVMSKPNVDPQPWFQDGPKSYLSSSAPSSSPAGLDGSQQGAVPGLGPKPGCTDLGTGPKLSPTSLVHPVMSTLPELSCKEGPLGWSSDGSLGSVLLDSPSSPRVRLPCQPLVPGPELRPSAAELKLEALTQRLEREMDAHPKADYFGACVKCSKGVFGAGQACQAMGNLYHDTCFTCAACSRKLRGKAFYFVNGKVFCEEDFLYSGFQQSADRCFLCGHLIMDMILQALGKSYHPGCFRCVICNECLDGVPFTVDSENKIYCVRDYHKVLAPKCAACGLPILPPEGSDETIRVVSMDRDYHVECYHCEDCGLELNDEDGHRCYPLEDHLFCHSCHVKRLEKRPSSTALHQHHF
UniProt P53778, sequence (P53778 whole entry, looked up): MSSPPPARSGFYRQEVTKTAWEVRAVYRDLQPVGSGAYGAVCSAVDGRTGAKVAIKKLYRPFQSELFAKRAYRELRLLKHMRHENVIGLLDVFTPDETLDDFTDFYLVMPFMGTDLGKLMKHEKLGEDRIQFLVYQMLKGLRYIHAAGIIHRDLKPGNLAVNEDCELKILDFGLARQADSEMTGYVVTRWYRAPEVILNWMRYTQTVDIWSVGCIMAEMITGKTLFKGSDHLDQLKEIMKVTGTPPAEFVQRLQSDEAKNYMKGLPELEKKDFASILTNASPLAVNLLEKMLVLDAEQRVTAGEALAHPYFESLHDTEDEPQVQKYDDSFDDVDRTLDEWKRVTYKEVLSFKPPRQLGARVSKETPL

log2 fold change, inactive:
MAP2K7 isoform 4 (UniProt O14733) -0.009
MICU2 (UniProt Q8IYU8) 0.019
ITPRID2 (UniProt P28290) -0.017
MEPCE (UniProt Q7L2J0) 0.154
KIF2C (UniProt Q99661) -0.097
KDM1A isoform 2 (UniProt O60341) -0.066
MAPKAPK3 (UniProt Q16644) 0.001
ILRUN (UniProt Q9H6K1) -0.004
IP6K1 (UniProt Q92551) -0.029
ING5 (UniProt Q8WYH8) -0.058
KCTD2 (UniProt Q14681) 0.139
LGALS8 isoform 2 (UniProt O00214) 0.101
LRBA, A0A494BZW2 -0.025
IKZF1 (UniProt Q13422) 0.042
LIMD1 (UniProt Q9UGP4) -0.025
LMNB2 (UniProt Q03252) -0.082
IMMT isoform 2 (UniProt Q16891) -0.053
MAPK12 (UniProt P53778) 0.02
IPO11 isoform 2 (UniProt Q9UI26) 0.022
IGF2R (UniProt P11717) -0.004
LARP1 (UniProt Q6PKG0) 0.028
MED8 isoform 2 (UniProt Q96G25) 0.034

Reference: the supplement of paper PMC10849652
